CIT2 TOR yeast – yeast TOR pathway CIT2-GFP modulation; AID 2029; hit rate 0.065% among 320,000; GFP response vs DMSO, % at 10 µM; S. cerevisiae CIT2-GFP strain, flow cytometry, 3 h; 100 means same as DMSO wells;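 active = GFP response relative to DMSO above a set limit, near the screen mean plus 3 SD, cut at about 150% in these data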;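 also: ratio of well median GFP fluorescence to mean of DMSO wells on the plate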
LAP4 TOR yeast – yeast TOR pathway LAP4-GFP modulation; S. cerevisiae LAP4-GFP multiplex, flow cytometry GFP, 3 h; median GFP as percent of DMSO wells; GFP response vs DMSO, % at 10 µM; hit rate 0.34% among 320,000; AID 2023;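 active = GFP response vs DMSO above a set limit, about the screen mean plus 3 SD, cut at about 150% in these data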
RPL19A-GFP yeast – modulators of TOR pathway RPL19A-GFP in S. cerevisiae; S. cerevisiae RPL19A-GFP strain, flow cytometry, 3 h; stronger effect = lower value; percent response vs DMSO, % at 10 µM; hit rate 0.3% among 330,000;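 active = percent response vs DMSO below 50%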;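 also: median channel GFP fluorescence of the barcoded RPL19A-GFP strain; ratio of sample median GFP to plate DMSO average so 100% = DMSO; lower means less RPL19A-GFP as with rapamycin TOR inhibition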
MEP2 TOR yeast – yeast TOR pathway MEP2-GFP modulation. S. cerevisiae MEP2-GFP strain, flow cytometry GFP, 3 h; 100% = DMSO control level. GFP response vs DMSO, % at 10 µM. hit rate 0.51% among 330,000;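 active = GFP response versus DMSO above a set limit, roughly screen mean plus 3 SD, cut at about 180% in these data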;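 also: median GFP fluorescence of the barcode-gated MEP2-GFP cells per well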
AGP1 TOR yeast – alters AGP1-GFP fluorescence in TOR pathway yeast screen. hit rate 0.02% among 320,000. S. cerevisiae AGP1-GFP multiplex flow cytometry, 3 h; GFP as percent of DMSO wells. GFP response vs DMSO, % at 10 µM;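 active = GFP response relative to DMSO above a set limit, near screen average plus 3 SD, cut at about 150% in these data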;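 also: median GFP channel fluorescence of the gated AGP1 strain per well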
LAP4 cherry2 – second confirmation of modulators of TOR reporter LAP4-GFP in yeast | shares compounds with LAP4 TOR yeast | S. cerevisiae LAP4-GFP strain, flow cytometry GFP, 3 h | GFP response vs DMSO, % at 10 µM | hit rate 20% among 590;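 active = GFP signal as percent of the solvent control above about 150%, meaning raised reporter expression, limit read from the data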;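 also: ratio of well median GFP fluorescence to plate DMSO mean so 100% = DMSO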
MEP2 cherry2 – second confirmation of modulators of TOR reporter MEP2-GFP in yeast; hit rate 10% among 590; S. cerevisiae MEP2-GFP strain, flow cytometry GFP, 3 h; shares compounds with LAP4 TOR yeast; GFP response vs DMSO, % at 10 µM;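 active = GFP signal above 150% of the solvent control wells, that is a rise of more than half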;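 also: median channel GFP fluorescence of all gated yeast cells per well; ratio of median GFP to plate DMSO average so 100% = DMSO level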
RPL19A-GFP pick2 – second confirmation of modulators of TOR reporter RPL19A-GFP in yeast | shares compounds with LAP4 TOR yeast | S. cerevisiae RPL19A-GFP strain, flow cytometry GFP, 3 h; stronger effect = lower value; 100% means same as DMSO wells | GFP response vs DMSO, % at 10 µM | hit rate 3% among 590 | AID 2623;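 active = under 65% GFP response relative to DMSO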;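 also: median GFP channel fluorescence per well over the all cells gate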
CIT2-GFP pick2 – yeast CIT2-GFP TOR reporter modulation, second cherry pick | hit rate 8% among 590 | GFP response vs DMSO, % at 10 µM | S. cerevisiae CIT2-GFP strain, flow cytometry GFP, 3 h; DMSO control wells read 100% | shares compounds with LAP4 TOR yeast;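 active = GFP response vs DMSO above about 150%, limit read from the data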;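 also: median green fluorescence per well over all gated yeast cells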
AGP1-GFP pick2 – yeast AGP1-GFP TOR reporter modulation, second cherry pick | shares compounds with LAP4 TOR yeast | S. cerevisiae AGP1-GFP strain, flow cytometry GFP, 3 h | percent response vs DMSO, % at 10 µM | 590 tested, under 10 active;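 active = over 150 percent of DMSO response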;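 also: median GFP channel fluorescence over all cells without mother daughter split; sample median GFP divided by mean DMSO control so 100% equals DMSO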
s288c autofluor – compound is autofluorescent in yeast s288c cells; 610 tested, under 10 active; fluorescence change (kMESF span) at 33 µM; shares compounds with LAP4 TOR yeast; S. cerevisiae s288c, 520 nm autofluorescence, flow cytometry, 3 h; stronger effect = higher value; zero means same as solvent-only cells;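 active = fluorescence span over the dose series, or activity score, above about 33, limit read from the data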
* hit, by the source's call; / = not tested or not shown. Only some compounds are listed: those with a hit (about 0.89% of all), similar ones and a draw of the others.

SMILES | CIT2 TOR yeast | LAP4 TOR yeast | RPL19A-GFP yeast | MEP2 TOR yeast | AGP1 TOR yeast | LAP4 cherry2 | MEP2 cherry2 | RPL19A-GFP pick2 | CIT2-GFP pick2 | AGP1-GFP pick2 | others
Cc1cccc(NC(=O)c2nc[nH]c2C(=O)NCC(=O)OC(C)(C)C)c1 | 112 | 168* | 97 | 98 | 93 | 117 | 105 | 92 | 90 | 94
CCSc1ccc(-c2nn(-c3ccccc3)cc2/C=C(/C#N)C(=O)NCCCOC)cc1 | 186* | 186* | 105 | 525* | 83 | 96 | 96 | 101 | 114 | 97
CCN(CC(=O)Nc1c(F)cccc1F)C(=O)Cc1csc(-c2ccc(OC)c(OC)c2)n1 | 82 | 97 | 86 | 91 | 89 | / | / | / | / | /
O=C(c1ccc([N+](=O)[O-])o1)N1CCN(c2nc3c(F)cc(F)cc3s2)CC1 | 131 | 167* | 60 | 146 | 79 | / | / | / | / | / | s288c autofluor=9.5
Cc1cc(-c2cc(C(=O)NCc3ccccc3)on2)nc(S(C)(=O)=O)n1 | 88 | 103 | 95 | 98 | 97 | 102 | 98 | 101 | 101 | 99
Cn1c(=O)n(C)c2cc(NC(=O)CSc3nc4ccccc4c(=O)[nH]3)ccc21 | 102 | 96 | 103 | 99 | 102 | / | / | / | / | /
CN(C)c1ccc(C(=O)c2ccc(O)cc2O)cc1 | 84 | 206* | 81 | 85 | 58 | 105 | 100 | 99 | 90 | 89
CCN(CC)S(=O)(=O)c1ccc(N2CCOCC2)c(NC(=O)c2ccc(=O)[nH]c2)c1 | 99 | 86 | 96 | 95 | 94 | / | / | / | / | /
O=C(c1ccccc1)c1ccccc1N1C(=O)C=CC1=O | 70 | 327* | 81 | 87 | 85 | / | / | / | / | / | s288c autofluor=1.1
COc1ccc2nc(Cl)cc(Cl)c2c1 | 96 | 99 | 94 | 97 | 100 | / | / | / | / | /
CCN(CC)c1ccc2cc(-c3nc(-c4ccc(OC)cc4)cs3)c(=O)oc2c1 | 204* | 160* | 119 | 221* | 94 | / | / | / | / | / | s288c autofluor=7.5
Cc1cccc(C(=O)N2CCN(S(=O)(=O)N3CCCCCC3)CC2)c1 | 101 | 102 | 101 | 105 | 102 | / | / | / | / | /
C[C@H](NC(=O)c1nc[nH]c1C(=O)NCC(=O)OCc1ccccc1)c1ccccc1 | 95 | 110 | 112 | 102 | 101 | / | / | / | / | /
CCOCCCNC(=O)C1CCCN(S(=O)(=O)c2cccc3nsnc23)C1 (configuration not stated) | 68 | 234* | 72 | 86 | 100 | 97 | 105 | 100 | 101 | 101
C[C@@]12C(=O)OC(=O)[C@]1(C)C1CCC2O1 | 67 | 189* | 91 | 95 | 71 | 213* | 150 | 101 | 92 | 83 | s288c autofluor=1.7
CCCN1CCc2c(sc(NC(=S)NC(=O)c3ccccc3)c2C#N)C1 | 157* | 139 | 112 | 129 | 100 | / | / | / | / | / | s288c autofluor=1.6
COc1ccccc1[C@@]1(C)ON(c2ccccc2C(F)(F)F)C1=O | 85 | 155* | 93 | 88 | 78 | 140 | 118 | 104 | 128 | 105 | s288c autofluor=0.3

Screens (PubChem BioAssay)
